The inhibition is the change of the read-out against control, counted positive when it falls.

Inhibition data for 3 molecules are collected here from PubChem BioAssay AID1907 (The Scripps Research Institute Molecular Screening Center, 2009).

The campaign covered roughly 1,900 compounds. About 1,200 (63%) were called active. So high a share suggests a set chosen from earlier hits. Only a sample is shown. Values without a mark were called inactive. Cut-off read from the data, not from the text of the source: active = inhibition above about 22%; inactive = the rest.

This assay is described as follows: rat intestinal IEC-6 viability loss – cell-based, luminescence, cytotoxicity control, confirmation (AID 1907).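 Note: 0% = vehicle and 100% = reference cytotoxic drug.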 The conditions noted are these: IEC-6 rat intestinal epithelial viability, at 5 µM, stronger effect = higher value.
Take `CC1=CC(=Cc2sc3ccccc3[n+]2C)C=C(C)O1`: the inhibition is 32.9% (active).

On to `Cc1cc2ccccn2c1C(C[N+](=O)[O-])c1c(F)cccc1Cl` (stereo not drawn), for which the inhibition was 10.8%.

Regarding `COc1cc(-n2c(=S)[nH]c3ccc(C)cc3c2=O)c(Cl)cc1Cl`, the inhibition is -14.8%.
